Test results published in ChEMBL document CHEMBL3988442, “University of Dundee, Small-Polar-MMV Screening Library” (2021).
Among all 48,000 compounds or so, about 13,000 (27%) showed an effect of 50% or more. The list shows a part of the results.

Tested on: Wolbachia pipientis
Test: Anti-Wolbachia Cell-Based Screen
Assay type: functional
Parameters: scale not given: in the data most compounds retested in dose-response had high values
Settings: 5 µM

| Structure (SMILES) | Percent Effect [%] |
| --- | --- |
| Cc1nc(CN2CCCC(C)(CO)C2)no1 (stereo unspecified) | 110.1 |
| C=C(C)COc1cccc(C(=O)NCCCc2nnn[nH]2)c1 | 109 |
| O=C1CCc2cc(C(=O)NCc3ccc(-n4cncn4)nc3)ccc2N1 | -4.762 |
| CN(C)CCN1CCO[C@@H]2CN(C(=O)Cc3ccsc3)CC[C@@H]2C1 | 102.6 |
| CCOCCn1nc(C)cc1C(=O)N1CCN(C(C)C)C(CC)C1 (stereo unspecified) | 12.32 |
| O=c1n(CCn2cccc2)nc(C2CCNCC2)n1Cc1ccccc1 | -16.93 |
| Cc1cncc(C(=O)N2C[C@@H]3CN(S(C)(=O)=O)CCO[C@@H]3C2)c1.O=C(O)C(F)(F)F | 122.6 |
| OCC(O)CSCc1cn(-c2ccc(Cl)c(Cl)c2)nn1 (stereo unspecified) | -1.515 |
| COc1cc(CCC(=O)N2CCC(c3cc4ncccc4[nH]3)CC2)on1 | 86.08 |
| c1cc(-c2ccn(CCN3CCCC3)n2)cc(-c2nccs2)c1 | -3.86 |
| CCOc1cccc(CNC(C)c2ccc(-n3ccnc3)cc2)c1O (stereo unspecified) | -2.856 |
| CC1CCN(Cc2ccc(CNC(=O)c3ccn(C)c(=O)c3)cc2)CC1 | 110.1 |
| CC(C)C(C(=O)NC1CC1)n1cnc2cc(F)c(F)cc21 (stereo unspecified) | 15.81 |
| Cc1ncsc1CN1CCOC(C)(C(N)=O)C1 (stereo unspecified) | 122.3 |
| COCC(=O)NCc1ccc(-c2ccccc2C(=O)O)cn1 | 123.3614 |
| Cc1cnc(N2CC[C@@H]3CN(Cc4ccncc4)CCO[C@@H]3C2)nc1.O=C(O)C(F)(F)F.O=C(O)C(F)(F)F | -11.53 |
| CC(C)C1CN(C(=O)c2ccc3nccnc3c2)CCS1 (stereo unspecified) | -6.684 |
| N#Cc1c(F)cccc1NCCCOCC1CCOCC1 | -8.528 |
| O=C(O)[C@@H]1CN(C2CCOCC2)C[C@H]1C1CC1 | 12.44 |
| CN(CC(=O)Nc1cc(C(F)(F)F)c[nH]c1=O)Cc1ccccc1 | -11.84 |
| Cc1ccc(NC2CCCN(CCc3ccccc3)C2)nn1 (stereo unspecified) | 81.81 |
| CC(=O)N1CCc2nc(-c3ccc(F)cc3)nc(NC(C)C)c2CC1 | 94.36 |

| Structure (SMILES) | Percent Effect [%] |
| --- | --- |
| O=C(c1ccccc1F)N1CC(c2nc(-c3ccc[nH]c3=O)no2)C1 | 1.982 |
| CN(C)S(=O)(=O)N1CCN(CC2CCOc3ccccc3C2)CC1 (stereo unspecified) | -1.148 |
| CN(CCc1ccccc1)C1CCCN(Cc2nccn2C)C1 (stereo unspecified) | -2.668 |
| CC(C)NC(=O)[C@@H]1C[C@H](N)CN1C(=O)c1cc2ccccc2[nH]c1=O | -13.02 |
| O=c1oc(-c2cccs2)nn1CC(O)c1ccccc1 (stereo unspecified) | 2.258 |
| CN(CC1(O)CCCN(Cc2cccc(F)c2F)C1=O)C1CCCCC1 (stereo unspecified) | 6.301 |
| Cn1cc(CNCCNC(=O)Cc2ccccc2)c(-c2cccnc2)n1 | 13.61 |
| Cc1nc(NCc2nccn2C)cc(C2COCCN2)n1 (stereo unspecified) | 145.4 |
| Cn1c(C(=O)NC(Cc2ccsc2)c2cccnc2)cc(=O)n(C)c1=O (stereo unspecified) | 166.4 |
| COc1ccc(OCc2cc(C(=O)N3CCN[C@H](C)C3)n[nH]2)c(Cl)c1 | -13.06 |
| c1cnnc(-c2noc(CCN3CCCO3)n2)c1 | 93.6 |
| O=C(C1CCCC1)N1CCCC([C@@H]2C[C@H](C(F)F)n3ncnc3N2)C1 (stereo partly specified) | 108.9 |
| CC1N(CC2CC2)C(=O)COC12CCN(C(=O)c1ccno1)CC2 (stereo unspecified) | -9.759 |
| Cc1cc(C(=O)NC2CC(=O)N(C(C)C)C2=O)c(C)n1C(C)C (stereo unspecified) | -25.95 |
| CS(=O)(=O)N[C@@H]1CN(Cc2ccoc2)C[C@@H]2CCCO[C@@H]21 | -8.721 |
| Nc1ncc(C(=O)N2CCC3(CCCO3)CC2)c(-c2ccccc2)n1 | -10.16 |
| CN1CCN(C(=O)[C@@H]2CC[C@@H]3[C@@H](CCN3c3ncccn3)O2)CC1.O=C(O)C(F)(F)F.O=C(O)C(F)(F)F | -4.531 |
| CNc1cc(CNC(=O)c2ccccn2)nc(-c2ccncc2)n1 | -12.05 |
| Cc1cnc(NC(=O)c2cccc(CN(C)Cc3ccno3)c2)s1 | 0.9625 |
| COCCN1CCN(CCCS(C)(=O)=O)CC1C (stereo unspecified) | 0.5325 |
| Cc1noc(C)c1S(=O)(=O)N(C)Cc1nn(C)c(Cl)c1Cl | -15.6 |
| O=C1NC(C(=O)NCc2cccnc2Oc2ccccc2F)CO1 (stereo unspecified) | 117.3 |

| Structure (SMILES) | Percent Effect [%] |
| --- | --- |
| Cc1ccccc1-c1noc(-c2ccc(NCC3COCCO3)nc2)n1 (stereo unspecified) | 87.55 |
| COc1cc(F)ccc1N1CCN(Cc2nc(C)c(C)o2)CC1 | -8.318 |
| NC(=O)CSCCC(=O)N1CCCC1c1ccsc1 (stereo unspecified) | -6.046 |
| Cc1cccnc1CNCC1(O)CCCN(CC2CCCCC2)C1=O (stereo unspecified) | -7.545 |
| CCOC(=O)NC(CNC(=O)c1cccnc1SC)CC(C)C (stereo unspecified) | -1.757 |
| Cc1ccsc1CN(Cc1cccnc1)C1CC(C)(C)NC(C)(C)C1.O=C(O)CC(O)(CC(=O)O)C(=O)O | 106.7 |
| Cc1cnn(CC2CN(CCCS(=O)(=O)N(C)C)CCO2)c1 (stereo unspecified) | 6.483 |
| CCOc1cccc(CNCc2ccc(NC(=O)NC(C)C)cc2)c1 | 132 |
| CCCN(Cc1cccnc1)C(=O)C1CCNC1 (stereo unspecified) | -6.629 |
| CNC(=O)[C@@H]1C[C@H](N)CN1Cc1cc2cc(OC)ccc2nc1O | 8.618 |
| CC1CCN(C(=O)c2cn(-c3cc(N4CCOCC4)ncn3)cn2)CC1 | 4.259 |
| CCn1ccnc1CN1CCN(C(C)C(=O)N2CCC(C)CC2)CC1 (stereo unspecified) | 15.17 |
| O=C(NCCn1nc2ccccn2c1=O)c1cc(C2CC2)[nH]n1 | 7.505 |
| CCc1nnc2ccc(NCC3(O)CCOCC3)nn12 | -3.397 |
| CC(C)c1cc(C2CCN(Cc3cc(F)cc(F)c3)CC2)[nH]n1 | 18.27 |
| Cc1nccn1CCC1CCN(c2ncccn2)CC1 | -9.43 |
| O=C(Cc1ccc(Br)cc1)N1CC(S(=O)(=O)C2CCCCC2)C1 | -12.58 |
| O=C1C(Nc2ccc3nccnc3n2)CCN1c1ccccc1F (stereo unspecified) | -13.15 |
| Cc1cc(CN2C[C@@H]3CN(C(=O)c4cccn4C)CCO[C@@H]3C2)no1.O=C(O)C(F)(F)F | 9.61 |
| Cn1nccc1-c1ccc2nc(C3CCN(CC4CC4)CC3)nn2c1.O=C(O)C(F)(F)F.O=C(O)C(F)(F)F | 97.48 |
| Cc1ccc(N2C[C@H](C(=O)N3CCOCC3)[C@@H]3CCO[C@@H]3C2)nn1 | -2.103 |
| Cc1ccc(CC(=O)NC(C)C(=O)N2CCS(=O)(=O)CC2)cc1 (stereo unspecified) | -13.94 |
